Laboratory results from the OligoGym collection.

biological target: NCAPG2; assay: pooled miR-30 sensor sort-seq; sequence = guide strand; details: shRNA
Note: reference of the scale not given here.

Sequence | sensor-assay potency score (higher = more potent)
TTGCAAAAACTCTCCAACCAGC | -0.983
TTCAATGCTATCCTCTTCCAAA | -0.814
TTGTCGTGGAGACTGTATCTGA | -0.323
TAAGCAATGACGAATAACGTGA | 0.14
